The results in this text go back to PubChem BioAssay.

Activity calls are given as the source filed them. Unless noted, how the calls were made is not given here.

In assay [1] the test system is Wnt5a (protein binding on small-molecule microarray). As to the kind of experiment: Wnt5a binders on small-molecule microarray, primary screen, biophysical, 635/667 nm fluorescence (AID 1142).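 Further: fluorescence read at 667 nm with signal to noise per printed feature.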 Conditions: 635 nm fluorescence, higher = more signal.
Assay [2] is described as follows: cell viability in Huh7 cells, primary screen, cytotoxicity control for HCV replication inhibitor project, CellTiter-Glo luminescence, basal, 48 h (AID 1143).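 Further: Huh7 hepatoma cells carrying a hepatitis C replication reporter with no stimulus; test concentration not given here.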 Particulars: Huh7 HCV replicon, higher = more signal, called active from +8 up or from −8 down. For orientation: Cellular ATP, detected with luciferase, serves as a proxy for viable cell number.
The nature of assay [3]: P. aeruginosa biofilm formation inhibitors, primary screen, PAO1 strain, BacTiter-Glo luminescence, LB-PBS (AID 1144). Conditions: 12 h, higher = more signal.
Assay [4] in a line: CREB reporter modulators without forskolin, primary screen, cell-based, PC12, CRE-LacZ reporter, unstimulated (AID 1145). Conditions: no forskolin, luminescence, 4.5 h, higher = more signal, called active from +8 up or from −8 down.
The nature of assay [5]: CREB reporter modulators under forskolin, primary screen, cell-based, PC12, CRE-LacZ reporter, forskolin-stimulated (AID 1146).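 Further: PC12 cells with 6xCRE LacZ reporter stimulated by forskolin 10 µM; beta-galactosidase reporter signal reflecting CREB driven transcription.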 Conditions: luminescence, 4.5 h, higher = more signal, called active from +8 up or from −8 down.
Assay [6] concerns the target Streptavidin (Streptomyces avidinii) (UniProt P22629). The experiment in a line: streptavidin binders on small-molecule microarray, primary screen, artefact control for SMM compound annotation, biophysical, 635/667 nm fluorescence (AID 1147).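 Further: signal reflects streptavidin binding to arrayed compounds as a control protein.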 Particulars: streptavidin binding, higher = more signal.
Assay [7] in a line: small-molecule binders of probe aInhba, primary screen, biochemical, small-molecule microarray, 635/667 nm fluorescence (AID 1148).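 Further: score merges 667nm spot fluorescence with signal-to-noise for antibody binding to printed compounds.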 Conditions: higher = more signal.
Assay [8] deals with Torsin-1A (Homo sapiens) (UniProt O14656). As to the kind of experiment: torsin A binders from cell lysate, primary screen, small-molecule microarray, wild-type, 635/667 nm (AID 1149). Conditions: COS7 hTOR1A-WT lysate, 635 nm fluorescence, higher = more signal.
Chain of Torsin-1A (Homo sapiens) (O14656 whole entry, looked up): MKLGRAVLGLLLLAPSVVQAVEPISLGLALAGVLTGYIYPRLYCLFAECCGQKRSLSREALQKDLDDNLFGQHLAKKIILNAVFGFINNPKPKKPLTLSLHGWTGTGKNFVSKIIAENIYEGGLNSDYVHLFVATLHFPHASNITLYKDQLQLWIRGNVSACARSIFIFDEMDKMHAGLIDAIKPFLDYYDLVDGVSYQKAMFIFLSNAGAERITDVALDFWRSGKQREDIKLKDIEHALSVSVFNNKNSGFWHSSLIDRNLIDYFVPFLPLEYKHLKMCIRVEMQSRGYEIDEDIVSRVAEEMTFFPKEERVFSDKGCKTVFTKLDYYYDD
The target is the same in assay [9]. As to the kind of experiment: small-molecule binders of mutant TOR1A in lysate, primary screen, cell lysate, small-molecule microarray, COS7 lysate, 635/667 nm fluorescence (AID 1150).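 Further: score pools 667 nm emission and signal to noise measuring lysate protein binding.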 Conditions: COS7 hTOR1A mutant lysate, 635 nm fluorescence, higher = more signal.
The test system of assay [10] is Sonic hedgehog protein (Shh). As to the kind of experiment: small-molecule binders of Shh protein, primary screen, biochemical, small-molecule microarray, 635/667 nm fluorescence (AID 1151).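 Further: Shh protein binding to compounds spotted on small-molecule microarray slides; score combines spot fluorescence intensity with signal-to-noise across triplicate slides.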 Conditions: small-molecule microarray binding, 635 nm fluorescence; higher = more signal.
Assay [11] is described as follows: E. coli DRC41 culture turbidity changes, primary screen, E. coli filamentation inducer project, strain DRC41, OD650, 48 h (AID 1152).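 Further: E. coli MC1000 strain DRC41 lacking acrAB efflux pump and sulA.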 Conditions: E. coli DRC41 (acrAB sulA), higher = more signal, called active from +8 up or from −8 down.
Assay [12] is described as follows: small-molecule binders of probe aLefty1, primary screen, biochemical, small-molecule microarray, 635/667 nm fluorescence (AID 1153).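 Further: score merges spot fluorescence with signal-to-noise ratio from the scanned slide images.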 Conditions: higher = more signal.
The nature of assay [13]: PSAC antagonists in infected red cells, primary screen, cell-based, P. falciparum Indochina, OD700, 1 h (AID 1154). Conditions: P. falciparum Indochina infected RBC osmotic lysis, higher = more signal, called active from +8 up or from −8 down.
Assay [14] in a line: PSAC antagonists in infected red cells, primary screen, cell-based, P. falciparum Indochina, OD700, 2 h (AID 1155).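 Further: lysis reports solute entry through the parasite surface anion channel PSAC; channel blockers reduce lysis of infected cells.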 Particulars: P. falciparum Indochina infected erythrocytes, osmotic lysis OD700; higher = more signal, called active from +8 up or from −8 down.
Assay [15] in a line: osmotic lysis modulators in infected erythrocytes, primary screen, PSAC antagonist project, cell-based, P. falciparum Indochina, OD700, 3 h (AID 1156). Conditions: higher = more signal, called active from +8 up or from −8 down.
Assay [16] in a line: PSAC antagonists in infected red cells, primary screen, cell-based, P. falciparum Indochina, OD700, 18 h (AID 1157). Conditions: P. falciparum Indochina infected erythrocytes, osmotic lysis OD700, 18 h; higher = more signal, called active from +8 up or from −8 down.
A short description of assay [17]: modulators of S6 phosphorylation in cells, primary screen, cell-based, A549, cytoblot, luminescence, serum-stimulated (AID 1158).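 Further: serum-stimulated A549 lung adenocarcinoma cells; signal is phosphorylated S6 detected by cytoblot immunostaining with HRP secondary.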 Particulars: A549 phospho-S6 cytoblot, 5 h, higher = more signal.
Assay [18] has as its target NADPH oxidase 2 (Homo sapiens) (UniProt P04839). The experiment in a line: NOX2-dependent H2O2 signal modulators, primary screen, NOX inhibitor project, cell-based, HEK293-NOX2, PMA-stimulated, Amplex Red fluorescence (AID 1159). Further: test concentration not given here. Conditions: 45 min, higher = more signal, called active from +8 up or from −8 down.
Assay [19] has as its target NADPH oxidase 4 (Homo sapiens) (UniProt Q9NPH5). As to the kind of experiment: NOX4-dependent H2O2 signal modulators, primary screen, NOX inhibitor project, cell-based, HEK293-NOX4, tetracycline-induced, Amplex Red fluorescence (AID 1160). Particulars: 45 min, higher = more signal, called active from +8 up or from −8 down.
For assay [20], the target named is NADPH oxidase 5 (Homo sapiens) (UniProt Q96PH1). The experiment in a line: NOX5-dependent H2O2 signal modulators, primary screen, NOX inhibitor project, cell-based, HEK293-NOX5, Amplex Red fluorescence (AID 1161). Conditions: HEK293-NOX5, ionomycin, 45 min, higher = more signal.
Chain of NADPH oxidase 5 (Homo sapiens) (Q96PH1 whole entry, looked up): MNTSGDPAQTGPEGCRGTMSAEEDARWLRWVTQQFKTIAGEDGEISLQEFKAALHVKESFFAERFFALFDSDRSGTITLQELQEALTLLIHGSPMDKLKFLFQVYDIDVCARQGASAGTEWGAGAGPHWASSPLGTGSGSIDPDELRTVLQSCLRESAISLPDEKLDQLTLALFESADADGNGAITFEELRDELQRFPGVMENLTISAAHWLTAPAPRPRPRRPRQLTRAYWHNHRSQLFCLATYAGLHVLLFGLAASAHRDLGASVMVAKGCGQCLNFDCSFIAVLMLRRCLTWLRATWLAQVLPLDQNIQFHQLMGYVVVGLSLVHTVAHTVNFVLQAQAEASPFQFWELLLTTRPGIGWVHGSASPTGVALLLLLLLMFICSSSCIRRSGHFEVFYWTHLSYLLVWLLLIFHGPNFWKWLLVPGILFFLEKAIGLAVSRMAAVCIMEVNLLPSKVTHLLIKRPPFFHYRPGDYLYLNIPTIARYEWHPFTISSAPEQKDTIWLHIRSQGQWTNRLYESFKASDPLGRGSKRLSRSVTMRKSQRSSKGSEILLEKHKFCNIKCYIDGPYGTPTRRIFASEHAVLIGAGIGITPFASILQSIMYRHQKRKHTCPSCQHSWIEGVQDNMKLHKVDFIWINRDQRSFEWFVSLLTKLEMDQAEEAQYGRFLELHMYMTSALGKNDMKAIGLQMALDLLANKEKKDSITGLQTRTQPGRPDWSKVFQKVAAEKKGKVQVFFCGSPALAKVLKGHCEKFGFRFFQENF

Chain of NADPH oxidase 2 (Homo sapiens) (P04839 whole entry, looked up): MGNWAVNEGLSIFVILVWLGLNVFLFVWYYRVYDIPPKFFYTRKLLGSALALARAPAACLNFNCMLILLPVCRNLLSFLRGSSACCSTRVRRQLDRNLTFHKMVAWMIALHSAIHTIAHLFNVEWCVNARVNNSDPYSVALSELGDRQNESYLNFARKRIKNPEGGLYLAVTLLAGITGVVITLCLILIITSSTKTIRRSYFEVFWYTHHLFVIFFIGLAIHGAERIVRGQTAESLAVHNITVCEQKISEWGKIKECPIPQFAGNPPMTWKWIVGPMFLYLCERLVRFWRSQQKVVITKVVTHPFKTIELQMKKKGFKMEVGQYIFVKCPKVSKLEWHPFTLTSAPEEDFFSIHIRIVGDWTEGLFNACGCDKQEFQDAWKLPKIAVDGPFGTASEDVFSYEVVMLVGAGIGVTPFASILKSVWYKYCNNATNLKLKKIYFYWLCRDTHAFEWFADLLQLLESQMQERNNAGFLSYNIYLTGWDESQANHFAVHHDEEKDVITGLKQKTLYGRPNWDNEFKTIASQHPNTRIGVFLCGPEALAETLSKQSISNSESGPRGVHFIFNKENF
Chain of NADPH oxidase 4 (Homo sapiens) (Q9NPH5 whole entry, looked up): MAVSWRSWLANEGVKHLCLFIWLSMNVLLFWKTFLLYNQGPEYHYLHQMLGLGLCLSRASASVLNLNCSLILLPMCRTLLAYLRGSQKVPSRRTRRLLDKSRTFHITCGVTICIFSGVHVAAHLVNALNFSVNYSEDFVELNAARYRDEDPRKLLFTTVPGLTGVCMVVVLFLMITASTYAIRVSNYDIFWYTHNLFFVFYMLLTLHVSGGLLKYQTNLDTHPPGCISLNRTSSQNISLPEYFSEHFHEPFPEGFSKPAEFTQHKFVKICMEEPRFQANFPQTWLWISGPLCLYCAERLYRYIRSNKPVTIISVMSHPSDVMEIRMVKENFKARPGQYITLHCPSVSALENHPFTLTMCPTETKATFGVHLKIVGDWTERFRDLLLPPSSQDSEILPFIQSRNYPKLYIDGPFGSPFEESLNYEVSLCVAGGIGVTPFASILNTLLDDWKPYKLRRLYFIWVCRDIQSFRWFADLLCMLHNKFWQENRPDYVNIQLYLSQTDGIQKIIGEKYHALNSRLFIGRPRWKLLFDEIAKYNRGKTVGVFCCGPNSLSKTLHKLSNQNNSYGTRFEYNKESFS
Chain of Streptavidin (Streptomyces avidinii) (P22629 whole entry, looked up): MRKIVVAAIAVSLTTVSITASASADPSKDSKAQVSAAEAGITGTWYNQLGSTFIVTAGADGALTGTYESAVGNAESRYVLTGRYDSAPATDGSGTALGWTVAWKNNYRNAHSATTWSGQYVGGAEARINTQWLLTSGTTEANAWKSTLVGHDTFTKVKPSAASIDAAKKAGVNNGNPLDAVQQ

In the case of `O=C1C[C@@H](O)[C@@H](O)[C@@H]2[C@@H]3C(=O)N(Cc4ccccc4)C(=O)[C@@H]3CC[C@H]12`, the composite z-score in [1] was 0.0217; in [6], 0.636; in assay [7], -0.0719; with Torsin-1A (Homo sapiens) [8] it was 0.176; with Torsin-1A (Homo sapiens) [9], 0.37; in assay [10], 0.718. Moreover, the composite z-score in assay [12] is -0.147. Besides, the z-score in assay [2] is -0.3 (inactive); in assay [3] it was -0.473 (inactive); in assay [4] it was -0.293 (inactive); in [5], -0.497 (inactive); in assay [11], -0.675 (inactive); in assay [13], 1.56 (inactive). The z-score in assay [14] was 0.586 (inactive); in assay [15] it was 0.215 (inactive); in assay [16], 0.526 (inactive); in assay [17], -0.254; in assay [18], 2.31 (inactive); in assay [19] it was -0.79 (inactive). This compound also returned a z-score in assay [20] of 0.127.
Regarding `COc1ccc(COC(=O)NN=C2C[C@@H](O)[C@@H](O)[C@@H]3[C@@H]4C(=O)N(C[C@@H]5CCCO5)C(=O)[C@@H]4CC[C@@H]23)cc1`, the composite z-score was 0.0073 in assay [1]; 0.662 in assay [6]; -0.15 in assay [7]; 1.2 with Torsin-1A (Homo sapiens) [8]; 1 with Torsin-1A (Homo sapiens) [9]; 0.0407 in assay [10]. Also, the composite z-score in assay [12] is -0.235. Further, the z-score in [2] is 0.0894 (inactive); in [3], 1.2 (inactive); in assay [4] it was 0.338 (inactive); in assay [5] it was -0.959 (inactive); in assay [11], 1.08 (inactive); in assay [13], 3.44 (inactive). Further, the z-score in [14] was 0.415 (inactive); in assay [15], 1.3 (inactive); in [16] it was 0.18 (inactive); in [17], -0.0088; in assay [18] it was -0.682 (inactive); in [19], 0.995 (inactive). In addition, the z-score in assay [20] is -0.0772.
Take `C#CCCCON=C1[C@H]2CCn3c(=O)n(Cc4cc5c(cc4Cl)OCO5)c(=O)n3[C@H]2[C@H](O)[C@@H]2O[C@H]12`: the composite z-score in [1] is 0.272; in assay [6] it was 0.23; in assay [7], -0.0375; with Torsin-1A (Homo sapiens) [8], 0.0703; with Torsin-1A (Homo sapiens) [9], 0.248; in [10] it was 1.08. Besides, the composite z-score in assay [12] is -0.101. In addition, the z-score in assay [2] was 0.256 (inactive); in assay [3], -0.55 (inactive); in [4] it was -0.207 (inactive); in assay [5], 0.959 (inactive); in [11] it was -0.248 (inactive); in [13], 0.649 (inactive). Further, the z-score in assay [14] was 0.581 (inactive); in assay [15] it was 0.579 (inactive); in assay [16], 0.035 (inactive); in [17] it was -0.345; in [18] it was -0.331 (inactive); in [19], 0.367 (inactive). Besides, the z-score in [20] is -0.275.
Turning to `CC(C)=NOC(C)CN1CCCCc2nc(C)c(C)cc21` (stereo not given), the composite z-score is 0.243 in [1]; -0.28 in assay [6]; 0.0314 in assay [7]; 0.765 with Torsin-1A (Homo sapiens) [8]; 0.346 with Torsin-1A (Homo sapiens) [9]; 0.681 in assay [10]. The composite z-score in assay [12] was -0.145. Also, the z-score in [2] is 0.479 (inactive); in assay [3], 0.282 (inactive); in assay [4], -0.236 (inactive); in assay [5] it was 0.0266 (inactive); in assay [11], -0.866 (inactive); in [13], -0.147 (inactive). Besides, the z-score in assay [14] was -0.16 (inactive); in assay [15], -0.565 (inactive); in assay [16], 0.195 (inactive); in [17], -0.618; in assay [18], -0.0962 (inactive); in assay [19], -0.278 (inactive). In addition, in assay [20], the z-score is -0.417.
As to `COc1ccc(COC(=O)NN=C2C[C@@H](O)[C@@H](O)[C@@H]3[C@@H]4C(=O)N([C@@H](C)c5ccccc5)C(=O)[C@@H]4CC[C@H]23)cc1`, the composite z-score in assay [1] was 0.366; in assay [6] it was 1.02; in assay [7] it was 0.0667; with Torsin-1A (Homo sapiens) [8], -0.982; with Torsin-1A (Homo sapiens) [9], 0.106; in assay [10], -0.983. In [12], the composite z-score was found to be 0.751. In addition, the z-score in assay [2] was -1.71 (inactive); in assay [3], -0.183 (inactive); in assay [4], 1.79 (inactive); in assay [5], -0.183 (inactive); in assay [11], 0.486 (inactive); in assay [13] it was 7.67 (inactive). For the same compound, the z-score is 0.805 (inactive) in [14]; -0.0805 (inactive) in [15]; 0.501 (inactive) in assay [16]; -0.34 in [17]; 0.947 (inactive) in assay [18]; 0.672 (inactive) in [19]. Further, in assay [20], the z-score was -0.419.
